Bioassay records as filed in PubChem.
B2AR arrestin = agonists driving beta-arrestin recruitment to human beta2-adrenergic receptor; P07550; beta-arrestin recruitment to beta2AR, cell-based reporter; 0.02% of 330,000 active; AID 492947; Potency, µM (highest dose often 46.1 µM), for inactives: top-dose activation, hits mostly activators;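 note: 0% = DMSO controls and full agonism = EC100 isoproterenol or metaproterenol; nearly all actives have a fitted effect of over 65% in size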
Target sequence (P07550 whole entry, looked up): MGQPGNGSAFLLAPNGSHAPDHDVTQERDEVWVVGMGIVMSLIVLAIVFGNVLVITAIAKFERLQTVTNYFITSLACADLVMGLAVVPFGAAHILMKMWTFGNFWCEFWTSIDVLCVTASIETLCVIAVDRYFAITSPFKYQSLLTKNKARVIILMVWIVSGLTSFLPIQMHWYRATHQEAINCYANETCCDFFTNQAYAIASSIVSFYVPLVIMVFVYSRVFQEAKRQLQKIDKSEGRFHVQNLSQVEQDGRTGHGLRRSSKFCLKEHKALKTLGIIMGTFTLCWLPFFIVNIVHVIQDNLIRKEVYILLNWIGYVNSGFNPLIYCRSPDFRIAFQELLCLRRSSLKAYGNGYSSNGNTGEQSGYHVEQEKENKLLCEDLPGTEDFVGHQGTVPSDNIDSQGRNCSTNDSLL
NPSR antag = neuropeptide S receptor (human) antagonism, cAMP; CHO-NPSR cells, cAMP TR-FRET, antagonist mode; Potency, µM (titrated, usually from 38.3 µM), without a hit: at the top dose activity change, negative = inhibition, usual class: inhibitors; 1% of 220,000 active; AID 1461; note: nearly all actives have a fitted effect of over 50% in size
VP16 counter = inhibits Gal4-VP16 luciferase reporter, ROR gamma counter-screen; Drosophila S2 Gal4-VP16 UAS-luciferase, luminescence, 20 h; Potency, µM (top dose mostly 53.6 µM), without a hit: at the top dose activity, negative = inhibition, usual class: inhibitors; AID 2546; 3.5% of 310,000 active;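 note: Gal4-VP16 expression switched on by copper sulfate through the metallothionein promoter; nearly all actives have a fitted effect of over 50% in size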
RORg inh = blocks mouse ROR gamma transcriptional activity; Drosophila S2 Gal4-RORgamma UAS-luciferase reporter, 20 h; Potency, µM (titrated, usually from 53.6 µM), for inactives: at the top dose activity change, negative = inhibition, most hits filed as inhibitors; 5.4% of 310,000 active; note: nearly all actives have a fitted effect of over 60% in size
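Drosophila Schneider cells stably carrying a metallothionein-driven Gal4 DBD–ROR gamma fusion and a UAS-Photinus luciferase reporter were exposed to compound for 1 hr, then induced with copper sulfate (700 uM final) for 20 hr at ambient temperature before luminescence reading.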
Active calls of the source: *; [ ] = remark or other dose. This is a sample that favours compounds with a hit; in the whole collection about 5.7% have one here. Calls come from the whole dose curve; as a rule, active = well fitted curve in the direction sought with a large enough effect; inconclusive = small, poorly fitted or top-dose-only effect, or another doubt; inactive = no such curve, though single readings can be large; an effect the other way counts as inactive or inconclusive. Unless noted, % is set by controls: 0 for no effect and ±100 for the full control effect; potency is the fitted concentration of half-maximal effect.

`CC(CCc1ccccc1)NCC(O)COc1ccccc1` (stereo not given) gave B2AR arrestin 0%, NPSR antag -1%, VP16 counter 3% and RORg inh -45%.
Screening CCOC(=O)C1=C(C)N(CCCCCC(=O)O)C(=O)NC1c1ccc(Cl)cc1 (stereo not given) returned B2AR arrestin 0%, VP16 counter 5% and RORg inh 0%.
O=C(NC(=S)NCc1cccnc1)c1cc2ccccc2o1 was read as B2AR arrestin -1%, NPSR antag -4%, VP16 counter -21% and RORg inh 13µM*.
For CCOC(=O)COc1ccc(-c2nnc(-c3ccccc3)o2)cc1 the results were B2AR arrestin 0%, NPSR antag -18%[46.1 µM], VP16 counter inconclusive and RORg inh -43%.
O=C(Oc1ccc(-c2nnco2)cc1)N(c1ccccc1)c1ccccc1 was read as B2AR arrestin 0%, NPSR antag -8%[46.1 µM], VP16 counter 5%[0.365 µM] and RORg inh inconclusive.
For N#Cc1nc(-c2cccc3ccccc23)oc1NCC#CCOC(=O)c1cccs1 the results were B2AR arrestin 0%.
`CN1C(=O)/C(=N\OC(=O)c2cccc3ccccc23)c2ccccc21` gave B2AR arrestin 0%, NPSR antag -12%[46.1 µM], VP16 counter 11µM* and RORg inh inconclusive.
For CCc1nnc(NC(=O)c2ccc(S(=O)(=O)N(C)Cc3ccccc3)cc2)o1 the results were B2AR arrestin 0%, VP16 counter inconclusive and RORg inh 0.13µM*.
`Cc1ccccc1NC1=C(Cl)C(=O)OC1OC(=O)c1ccco1` (stereo not given) gave B2AR arrestin 0%, NPSR antag -9%[46.1 µM], VP16 counter -28% and RORg inh 10µM*.
`C/C(=N/NC(=O)c1ccccn1)c1ccncc1` gave B2AR arrestin 0%, VP16 counter -12% and RORg inh -24%.
For COc1ccc(-c2cc(C3C4C=CCCC4(C)C(=O)N3Cc3ccccc3)ccc2F)cc1 (stereo not given) the results were VP16 counter -2% and RORg inh 10%.
Screening S=C(NCCc1ccccc1)Nc1ccc(Cl)cc1Cl returned B2AR arrestin -1%, NPSR antag -17%[46.1 µM], VP16 counter 16µM* and RORg inh 4µM*.
For CN1CCN(c2ccc(NC(=S)NC(=O)c3cccc4c(Cl)cccc34)cc2)CC1 the results were B2AR arrestin -1%, VP16 counter -13% and RORg inh inconclusive.
Screening O=[N+]([O-])c1ccccc1-c1cc(-c2cc(Cl)ccc2O)n[nH]1 returned B2AR arrestin 3%, NPSR antag -42%, VP16 counter inconclusive and RORg inh 16µM*.
CC(=O)Oc1ccc(/C=N/NC(=S)Nc2ccccc2)cc1 was read as B2AR arrestin 0%, NPSR antag -56%, VP16 counter 2.5µM* and RORg inh 2µM*.
For Cn1nnc(NC(=O)c2ccco2)n1 the results were B2AR arrestin 0%, NPSR antag -2%[46.1 µM], VP16 counter -3% and RORg inh 2%.
`O=C(Nc1ccc(F)cc1)c1cc(S(=O)(=O)Nc2ccc(F)cc2)cs1` gave B2AR arrestin 0%, NPSR antag -20%[46.1 µM], VP16 counter -20% and RORg inh inconclusive.
`Cc1nc2c(-c3ccc(F)cc3)cnn2c(N)c1-c1ccccc1` gave B2AR arrestin -1%, VP16 counter inconclusive and RORg inh 0.045µM*.
`CCCCOC(=O)c1ccc(-c2ccc(/C=N/NC(=S)NCC)o2)cc1` gave B2AR arrestin -1%, NPSR antag -15%[46.1 µM], VP16 counter 2.5µM* and RORg inh 0.35µM*.
For C/C(=N\NC(=O)c1ccncc1)c1cccs1 the results were B2AR arrestin 0%, NPSR antag 9%, VP16 counter 29%[10 µM] and RORg inh inconclusive.
CN(CCc1ccccn1)C(=S)NC(=O)c1ccco1 was read as B2AR arrestin 0%, NPSR antag 2%, VP16 counter inconclusive and RORg inh 14µM*.
`O=C(c1cccc(Cl)c1)N1CCN(Cc2ccc3c(c2)OCO3)CC1` gave B2AR arrestin 0%, VP16 counter 5% and RORg inh -5%.
`CN1CCN(c2ccc(NC(=O)c3ccc(Oc4ccccc4)cc3)cc2)CC1` gave B2AR arrestin 0%, VP16 counter 3% and RORg inh -38%.
`O=C1CSC(=S)N1/N=C/c1cc(Br)ccc1O` gave B2AR arrestin -1%, VP16 counter inconclusive and RORg inh 11µM*.
For CCc1ccc(NC(=O)C(C)OC(=O)c2ccc(N3CCCC3)c([N+](=O)[O-])c2)cc1 (stereo not given) the results were B2AR arrestin 0%, NPSR antag -13%[46.1 µM], VP16 counter 0% and RORg inh 25%.
Cc1ccccc1NC(=S)NC(=O)C1CCCCC1 was read as B2AR arrestin 0%, VP16 counter inconclusive and RORg inh 4µM*.
CCN(CC)c1ccc(/C=N/NC(=O)c2nnn(-c3nonc3N)c2-c2ccc(C)cc2)cc1 was read as B2AR arrestin 0%, VP16 counter inconclusive and RORg inh 13µM*.
COc1ccc(Nc2ncnc3scc(-c4ccc(OC)cc4)c23)cc1 was read as B2AR arrestin 0%, NPSR antag -13%, VP16 counter -8% and RORg inh -12%.
`COc1ccc(CN(C(=O)c2cccs2)C(C(=O)NC2CCCCC2)c2ccc3ncccc3c2)cc1` (stereo not given) gave B2AR arrestin 0%, NPSR antag inconclusive, VP16 counter 3% and RORg inh 35µM*.
For CCOc1ccc(NC(=S)N(Cc2ccc(Cl)cc2)Cc2ccco2)cc1 the results were B2AR arrestin -1%, NPSR antag inconclusive, VP16 counter inconclusive and RORg inh 13µM*.
`CN(C)S(=O)(=O)c1cccc(NC(=S)NC2CCCCC2)c1` gave B2AR arrestin 0%, NPSR antag -9%, VP16 counter 12% and RORg inh -40%.
`Cn1ccc(C(=O)NC(=S)N2CCSCC2)n1` gave B2AR arrestin 0%, NPSR antag -6%, VP16 counter -10% and RORg inh 11µM*.
COc1c(C(=O)NC(=S)Nc2nnn(C)n2)cc2ccccc2c1Br was read as B2AR arrestin 0%, VP16 counter 4µM* and RORg inh 2.5µM*.
Cc1cccnc1NC(=S)Nc1ccc(Br)cc1Cl was read as B2AR arrestin inconclusive, NPSR antag -54%, VP16 counter 7.1µM* and RORg inh 2.5µM*.
Screening COc1cc(/C=C/C(=O)O)cc(S(=O)(=O)NC2CC2)c1OC returned B2AR arrestin 0%, NPSR antag 14%, VP16 counter -8% and RORg inh -1%.
Screening COc1ccc(C(=O)c2c[nH]c(C(=O)NCC3CCCO3)c2)cc1 (stereo not given) returned B2AR arrestin -1%, NPSR antag -4%[46.1 µM], VP16 counter -1% and RORg inh 27%.
For CN(NS(=O)(=O)c1ccc(F)cc1)c1ncc(C(F)(F)F)cc1Cl the results were B2AR arrestin 0%, NPSR antag -13%, VP16 counter 6.3µM* and RORg inh 3.2µM*.
Screening N#CC1=C(N)SC(N)=C(C#N)C1C1C=CCCC1 (stereo not given) returned B2AR arrestin 0%, NPSR antag 0%[46.1 µM], VP16 counter inconclusive and RORg inh inconclusive.
